KCNQ2 block: blocks the rat KCNQ2 potassium channel; O88943; CHO-K1 KCNQ2, FluxOR thallium flux, 20 min; stronger effect = lower value; B-score at 10 µM; 1.1% of 310,000 active; AID 2156;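 active means fluorescence ratio B-score at most minus 3 library SDs, with starting brightness B-score within 2 library SDs, cut at about -5.5 in these data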
Target sequence (O88943 whole entry, looked up): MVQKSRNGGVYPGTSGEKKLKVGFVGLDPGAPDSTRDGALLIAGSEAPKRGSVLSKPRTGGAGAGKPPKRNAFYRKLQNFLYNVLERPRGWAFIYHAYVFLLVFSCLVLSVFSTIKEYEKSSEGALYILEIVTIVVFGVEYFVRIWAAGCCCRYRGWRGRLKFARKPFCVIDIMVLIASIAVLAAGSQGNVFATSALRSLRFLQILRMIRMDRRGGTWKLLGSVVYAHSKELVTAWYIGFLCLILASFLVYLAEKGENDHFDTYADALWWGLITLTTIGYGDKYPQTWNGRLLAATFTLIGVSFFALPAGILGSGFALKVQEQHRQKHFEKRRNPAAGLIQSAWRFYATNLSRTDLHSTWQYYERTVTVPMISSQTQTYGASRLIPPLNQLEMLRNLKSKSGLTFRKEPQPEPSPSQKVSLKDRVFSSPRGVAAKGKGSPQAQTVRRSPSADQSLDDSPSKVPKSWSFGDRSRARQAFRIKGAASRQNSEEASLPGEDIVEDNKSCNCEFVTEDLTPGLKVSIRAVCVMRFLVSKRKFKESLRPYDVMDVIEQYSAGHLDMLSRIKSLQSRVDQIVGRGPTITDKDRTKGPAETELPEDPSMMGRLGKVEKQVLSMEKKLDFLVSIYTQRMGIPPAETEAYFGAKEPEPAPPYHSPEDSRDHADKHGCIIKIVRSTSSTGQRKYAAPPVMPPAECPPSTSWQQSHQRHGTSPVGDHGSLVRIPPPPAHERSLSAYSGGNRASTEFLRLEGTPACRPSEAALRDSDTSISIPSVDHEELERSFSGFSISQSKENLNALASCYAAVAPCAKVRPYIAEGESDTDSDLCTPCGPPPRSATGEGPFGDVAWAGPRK
KCNQ2 pot: KCNQ2 (rat) channel potentiation | O88943 | CHO-K1 KCNQ2, FluxOR thallium flux fluorescence; stronger effect = higher value | B-score at 10 µM | 0.54% of 310,000 active | AID 2239;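 active means fluorescence ratio B-score at least 3 SD of library B-scores, with initial fluorescence B-score within 3 of them, cut at about 5.3 in these data; same plate scores as AID 2156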;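 further: B-score of peak minus minimum over baseline fluorescence ratio after K+ and Tl+ stimulus; positive B-score means potentiation of KCNQ2 with more thallium influx and brighter signal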
Active calls of the source: *. Compounds with a hit are over-represented: about 1.6% of the library has one in this group of screens.

`CCONc1ncnc2nonc12` gave KCNQ2 block inactive and KCNQ2 pot 0.41.
`O=C(Nc1cccc(F)c1)N1CC=C(c2ccc(Cl)cc2)CC1` gave KCNQ2 block -6.58* and KCNQ2 pot -6.58.
`Cc1nnc(C)n1/N=C/c1cc(Br)ccc1O` gave KCNQ2 block inactive.
Screening Cc1ccc(C(CC(=O)c2ccc(Cl)cc2)C(=O)O)cc1 (centres undefined) returned KCNQ2 block inactive.
For CCOC(=O)c1ccc(N2C(=O)CC(NC3CCN(C(=O)c4ccc(F)cc4)CC3)C2=O)cc1 (centres undefined) the results were KCNQ2 block -9.5* and KCNQ2 pot -9.5.
Screening COC(=O)C(CC(=O)c1ccc(Cl)cc1)c1ccc(C(C)C)cc1 (centres undefined) returned KCNQ2 block -5.86* and KCNQ2 pot -5.86.
`Fc1ccc(NC(=S)Nc2nccs2)cc1` gave KCNQ2 block inactive and KCNQ2 pot 7.32*.
Screening Cn1c2ccccc2c2cc(/C=N/NC(=O)c3cc(O)ccc3O)ccc21 returned KCNQ2 block -7.17* and KCNQ2 pot -7.17.
COc1ccc(CN2C(=O)c3cccnc3C2=O)cc1S(=O)(=O)N(C)c1ccc(C)cc1 was read as KCNQ2 block inactive and KCNQ2 pot 0.15.
For CC(=O)Nc1ccc2c3c(cccc13)CC2 the results were KCNQ2 block inactive and KCNQ2 pot 1.37.
For CCOc1ccc(S(=O)(=O)N2CCCCC2)cc1NC(=O)Cc1cccs1 the results were KCNQ2 block inactive and KCNQ2 pot 1.66.
`CCOc1ccccc1NC(=O)c1ccccc1-c1nc(-c2ccccc2)no1` gave KCNQ2 block inactive.
Screening CCCCCCOc1ccc(N2C(=O)CC(SC(=NCC)NCC)C2=O)cc1 (centres undefined) returned KCNQ2 block inactive.
`C[C@@H](C(=O)NCCc1ccc(F)cc1)N1C(=O)N2CCc3c([nH]c4ccccc34)[C@@]2(C)C1=O` gave KCNQ2 block -6.3* and KCNQ2 pot -6.3.
For CCSc1nc2sc3c(c2c(=O)[nH]1)CC(C)(CC)OC3 (centres undefined) the results were KCNQ2 block inactive.
CCOC(=O)NNC(=O)c1[nH]c2ccc(Br)cc2c1-c1ccccc1 was read as KCNQ2 block -6.83* and KCNQ2 pot -6.83.
Screening C/C(=N/NC(=O)CN1CCN(Cc2ccccc2Cl)CC1)c1ccncc1 returned KCNQ2 block inactive and KCNQ2 pot 1.79.
Screening COC(=O)CCSCC(=O)N1N=C(c2ccc(Br)cc2)CC1c1cccc(OC)c1OC (centres undefined) returned KCNQ2 block inactive.
O=c1c2ccc(Cl)cc2[nH]c(=S)n1CCC1=CCCCC1 was read as KCNQ2 block inactive and KCNQ2 pot 8.66*.
Cc1cc(C)c2c(N)c(C(=O)N3CCc4ccccc4C3)sc2n1 was read as KCNQ2 block -7.69* and KCNQ2 pot -7.69.
For CCCCc1c(C(=O)O)cc(OC)cc1C(=O)O the results were KCNQ2 block inactive and KCNQ2 pot 0.45.
O=C(NCCCN1CCCC1=O)Nc1ccc([N+](=O)[O-])cc1 was read as KCNQ2 block inactive.
For CC(C)(C)c1csc(Sc2ccc([N+](=O)[O-])cn2)n1 the results were KCNQ2 block inactive and KCNQ2 pot 0.89.
Screening CC(C)Oc1ccc(CN2CCC(n3nccc3NC(=O)CCc3ccccc3)CC2)cc1 returned KCNQ2 block inactive and KCNQ2 pot 0.3.
Screening Cc1cc(Cl)ccc1OCC(=O)NCCCCc1ccccc1 returned KCNQ2 block -6.32* and KCNQ2 pot -6.32.
Cc1cc(C)c(S(=O)(=O)N2CCN(S(=O)(=O)N3CCOCC3)CC2)c(C)c1 was read as KCNQ2 block inactive and KCNQ2 pot 1.21.
Screening CCN(CC)C(=O)N1CCc2ccccc2C1CN1C(=O)c2ccccc2C1=O (centres undefined) returned KCNQ2 block -6.18* and KCNQ2 pot -6.18.
`O=C(NCc1ccco1)C1CCN(S(=O)(=O)c2cccc([N+](=O)[O-])c2)CC1` gave KCNQ2 block inactive.
Nc1c(C(=O)c2ccccc2)sc2snc(SCC(=O)c3ccccc3)c12 was read as KCNQ2 block -5.95* and KCNQ2 pot -5.95.
Screening CCCCNC(=S)N/N=C/C1=CCC2CC1C2(C)C (centres undefined) returned KCNQ2 block inactive and KCNQ2 pot 5.43*.
`CCOC(=O)C1=C(COCCN)NC(C)=C(C(=O)OC)C1c1ccccc1Cl` (centres undefined) gave KCNQ2 block inactive.
Screening COc1cc(C(=O)NCC(=O)N2CCN(S(=O)(=O)c3ccccc3)CC2)cc(OC)c1OC returned KCNQ2 block inactive and KCNQ2 pot 0.47.
For O=C(CSc1nc(=O)n(CCN2CCOCC2)c2c1CCC2)Nc1ccc(OC(F)(F)F)cc1 the results were KCNQ2 block inactive.
Screening Cc1cc2c(SCC(=O)NCC3CCCO3)ncnc2s1 (centres undefined) returned KCNQ2 block inactive and KCNQ2 pot 1.77.
O=C(OCCCN=C1NS(=O)(=O)c2ccccc21)c1ccc([N+](=O)[O-])cc1 was read as KCNQ2 block inactive and KCNQ2 pot 1.85.
Cc1ccnc(NS(=O)(=O)c2ccc(NC(=O)C3C4C=CC(C4)C3C(=O)O)cc2)n1 (centres undefined) was read as KCNQ2 block inactive.
COc1cccc(N2CCN(c3ncnc4c3[nH]c3ccc(F)cc34)CC2C)c1 (centres undefined) was read as KCNQ2 block -11.2* and KCNQ2 pot -11.2.
Screening Clc1cc(Cl)cc(CSc2nnc(-c3sccc3-n3cccc3)o2)c1 returned KCNQ2 block -5.89* and KCNQ2 pot -5.89.
`C[C@@H](C(=O)Nc1cccc(S(=O)(=O)N2CCOCC2)c1)N1C(=O)C2CC=CCC2C1=O` (some centres undefined) gave KCNQ2 block inactive and KCNQ2 pot 1.09.
COC(=O)c1c(N2C(=O)CC(Sc3ncccc3C(=O)O)C2=O)sc(C)c1C (centres undefined) was read as KCNQ2 block inactive and KCNQ2 pot 0.91.
Screening CC1(C)CN2C(=S)N(c3ccccc3)C(c3ccccc3)N2C1 (centres undefined) returned KCNQ2 block -5.57* and KCNQ2 pot -5.57.
`CCCCCCCCC(=O)N/N=C/c1ccccn1` gave KCNQ2 block inactive and KCNQ2 pot 1.79.
Fc1ccc(CNC2CCN(Cc3ccccc3)CC2)cc1 was read as KCNQ2 block inactive.
For Cc1ccc(-n2nnnc2SCC(=O)NC2CCCc3ccccc32)c(C)c1 (centres undefined) the results were KCNQ2 block -6.48* and KCNQ2 pot -6.48.
For CCCCCc1c2c(cc(O)c1C(=O)O)OC(=O)c1c(cc(OC)cc1C(=O)CCCC)O2 the results were KCNQ2 block -6.67* and KCNQ2 pot -6.67.
Screening Cc1ccc(N2CC(NC(=O)C3CC3)CC2=O)cc1 (centres undefined) returned KCNQ2 block inactive and KCNQ2 pot 0.66.
For COc1ccc(CNn2c(-c3cccc(C)c3)nc3ccccc3c2=O)cc1OC the results were KCNQ2 block inactive.
CC(=O)NNC(=S)NC(=O)C(c1ccccc1)c1ccccc1 was read as KCNQ2 block inactive.
Screening O=C(CCSCCC(=O)NCc1cccs1)NCc1cccs1 returned KCNQ2 block inactive and KCNQ2 pot 0.86.
`CCN(Cc1ccccc1)C(=O)Cn1c(=O)n(CC(=O)N2CCCCC2)c(=O)c2sccc21` gave KCNQ2 block inactive and KCNQ2 pot 0.27.

Screening results deposited in PubChem by Johns Hopkins Ion Channel Center.
